PubChem BioAssay AID720619 (Broad Institute, 2013)
Records with an inconclusive call do not appear. The source made the active and inactive calls.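 Rule for the calls: active = toxic at all three exposure times, half-maximal drop reached within twice the top dose; inconclusive = exposure times disagree, or curves are weak, flat or poorly fitted; inactive = inactive at every exposure time.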

Test: viability loss in HT-29 adenocarcinoma cells – cell-based, Alamar Blue fluorescence, several timepoints, dry powder, mechanism study for HRAS target identification, late-stage follow-up (AID 720619)
Conditions: HT-29 viability
[1] = 48 h, at 35 µM (top of the series)

| Structure (SMILES) | activity, lower = more toxic [1] | activity, lower = more toxic (8 h treatment, at 35 µM) [%] |
| --- | --- | --- |
| Cc1onc(C(=O)N2CCN(C(c3ccncc3)c3ccncc3)CC2)c1[N+](=O)[O-] | 7.85% (inactive) | -3.11 |
| CCC(=O)N(c1ccc(OC)c(Cl)c1)C(C(=O)NCCc1ccccc1)c1cccs1 (centres undefined) | 32.2% (inactive) | 5.18 |
